Screens deposited in PubChem by several laboratories.
Sampled rows, rich in hits. Any-hit rate of the full collection: about 2.2%.
KLF5 inh – KLF5 expression inhibitors, primary screen, DLD-1 cells, luminescence. DLD-1 KLF5 promoter-luciferase reporter. inhibition, % at 5 µM. 290,000 tested, 0.23% active;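 active means inhibition above a per-plate limit of that plate's mean compound inhibition plus 3 SD, cut at about 60% in these data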;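 further: 0% = DMSO wells and 100% = LY294002 at 200 µM; higher means less KLF5 promoter-driven luciferase light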
APP transl inh – inhibitors of APP translation via 5'UTR reporter, primary screen, APP 5'UTR luciferase, SH-SY5Y cells | SH-SY5Y APP 5'UTR-luciferase reporter, luminescence | AID 1285, 2008 | 190,000 tested, 0.82% active | inhibition, % at 2 µM;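 active means inhibition above a set limit, derived from the sample mean plus 3 SD, cut at about 45% in these data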
Ba/F3 V617F tox – reduced viability of JAK2V617F-dependent Ba/F3 cells, primary screen, JAK2V617F inhibitor project, cell-based, Ba/F3 EpoR-JAK2V617F, luminescence | ATP luminescence | inhibition, % at 5.6 µM | 220,000 tested, 1.1% active | AID 1446, 2008;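 active means inhibition above the campaign mean plus 3 SD over all tested compounds, cut at about 24% in these data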;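 further: cytokine-independent growth of Ba/F3 cells driven by EpoR plus mutant JAK2; 0% = DMSO-treated cells and 100% = JAK inhibitor I control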
BaF3 tox – parental Ba/F3 cell viability inhibition, counter-screen for JAK2V617F inhibitor project, murine pro-B, CellTiter-Glo luminescence; CellTiter-Glo ATP luminescence; inhibition, % at 5.6 µM; 220,000 tested, 1.1% active; AID 1486, 2009;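 active means inhibition above a per-campaign cutoff, the mean inhibition of all tested compounds plus 3 SD, cut at about 27% in these data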;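 further: 0% = DMSO wells and 100% = JAK Inhibitor I control wells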
IEC-6 cytotox – cytotoxicity in IEC-6 intestinal epithelial cells, primary screen, cytotoxicity control for KLF5 inhibitor project, cell-based, luminescence | inhibition, % at 5 µM | 290,000 tested, 0.78% active | IEC-6 cytotoxicity, luminescence viability; in the data active means inhibition above about 22%;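 further: 0% = plate median of test compound wells and 100% = cytotoxic reference compound wells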
aSyn UTR inh – MLPCN primary screen, SNCA 5' untranslated region; alpha-synuclein 5'UTR reporter, inhibitor activity; inhibition, % (tested at 7.5 µM); 300,000 tested, 0.82% active; in the data active means inhibition above about 60%;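 further: H4 neuroglioblastoma cells stably carrying SNCA 5'UTR luciferase fusion; 0% = DMSO wells and 100% = positive control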
* = called active by the depositor; . = not tested or not shown.

SMILES | KLF5 inh | APP transl inh | Ba/F3 V617F tox | BaF3 tox | IEC-6 cytotox | aSyn UTR inh
CC(=O)c1ccc(-c2nnc(CCC(=O)N(C)Cc3c(C)nc4ccccn34)o2)s1 | -13 | -7 | 4 | 5 | 1 | 28
COC(C/C=C/C(=O)[C@H](C)OCc1ccccc1)OC | . | . | . | . | . | -16
CC(=O)C1=NN(c2ccccc2)C(c2cccs2)N1c1ccc(N(C)C)cc1 (stereo unspecified) | -87 | -10 | 81* | 70* | 8 | 2
O=C(N/N=C\c1ccc(-c2ccc([N+](=O)[O-])cc2)o1)c1ccc2c(c1)OCO2 | 11 | 6 | -5 | 4 | -5 | 4
COc1ccc(OCC(=O)Nc2ccccc2N2CCN(C)CC2)cc1 | 17 | . | . | . | 2 | -13
CCOC(=O)c1c(NC(C)=O)sc2c(O)cccc12 | -6 | 55* | 1 | 4 | -3 | 23
O=C1/C(=C/Nc2ccc3c(c2)OCO3)CCc2ccccc21 | -90 | -153 | 4 | 2 | 0 | 96*
CC(=O)N1C=Cc2c(c(C)c3c([nH]c4ccccc43)c2C)C1 | 24 | . | 80* | 69* | 69* | .
CC(/C=C1\SC(=O)N(CCCC(=O)O)C1=O)=C\c1ccccc1 | 59 | 78* | 3 | 3 | -4 | 103*
Cc1ccccc1Nc1c(-c2ccccn2)nc2ccccn12 | 0 | 39 | 0 | 1 | -2 | 64*
COc1ccc(NS(=O)(=O)c2cccc(NC(=O)c3ccc(S(=O)(=O)N4CCCCCC4)cc3)c2)cc1 | -19 | 22 | 42* | 44* | 11 | 9
Cc1cccc(C)c1N=C1SC(CC(=O)Nc2c(C)cccc2C)C(=O)N1CCc1ccccn1 (stereo unspecified) | -9 | 6 | 5 | 12 | 8 | 67*
O=C(Nc1ccccc1C(F)(F)F)N1CCN(c2ccccn2)CC1 | -11 | -10 | 0 | 89* | 5 | -4
CCCCCc1ccc(OCCOCCn2c[n+](C)c3ccccc32)c(CCCCC)c1 | 9 | 29 | 101* | 82* | 16 | 26
N=c1ccn(Cc2ccc(F)cc2)cc1 | -7 | . | 70* | 61* | -4 | 4
COc1cccc(CNC(=O)CC2Sc3ccccc3NC2=O)c1 (stereo unspecified) | -16 | -12 | 1 | 59* | 0 | -16
COC(=O)c1cc(Br)ccc1NC(=O)Nc1ccc(C)cc1 | -41 | 9 | 4 | 34* | 1 | -14
CN1/C(=C\C(=O)C[n+]2ccc(C(=O)c3ccccc3)cc2)C(C)(C)c2ccccc21 | -28 | -11 | -2 | -1 | 1 | 14
CCCCC(=O)NC(c1ccco1)c1cc(Cl)c2cccnc2c1O (stereo unspecified) | -2 | 46* | 3 | 7 | -4 | 41
Cc1ccccc1N=Nc1c(C)[nH]n(-c2ccccc2)c1=O | -43 | 7 | -1 | 6 | -1 | .
CCOc1ccc(-c2cc(CCCC(=O)Nc3cccc(OC)c3)no2)cc1 | 2 | 80* | -4 | 0 | 4 | 68*
O=C(CCc1ccc(S(=O)(=O)NCCc2ccccc2)cc1)Nc1ccc2c(c1)OCCO2 | -12 | 75* | 0 | 5 | 0 | 17
N=C(N)N1CCN(Cc2ccccc2)CC1 | -15 | 14 | 3 | 5 | 8 | 22
Oc1ccccc1/C=N/Nc1nccnc1Cl | -58 | 42 | 10 | 8 | 1 | 88*
Cc1ccc(-n2nc(C)c(C(=O)N3CCN(C(=O)c4ccco4)CC3)c2-n2cccc2)cc1 | -38 | . | . | . | -1 | 27
SMILES | KLF5 inh | APP transl inh | Ba/F3 V617F tox | BaF3 tox | IEC-6 cytotox | aSyn UTR inh
Cc1ccc(C(=O)N2C(=O)C(c3ccccc3)Oc3ccccc32)cc1 (stereo unspecified) | 7 | . | -4 | 0 | 1 | 93*
COC(=O)[C@@H](Cc1c[nH]c2ccccc12)NC(=O)CCC(=O)c1ccc(F)cc1 | -20 | . | . | . | -2 | -11
COc1cccc2sc(N(CCCN(C)C)C(=O)c3ccc(S(=O)(=O)N4CCc5ccccc5C4)cc3)nc12 | -22 | . | . | . | -5 | 94*
Cc1ccc(NC(=O)c2ccc([N+](=O)[O-])o2)cc1S(=O)(=O)N1CCOCC1 | -32 | 58* | -1 | -8 | 14 | -24
O=C(OCCN1C(=O)c2cccc3c(N4CCOCC4)ccc(c23)C1=O)c1cc(Cl)cc(Cl)c1 | -21 | 88* | 2 | 6 | -9 | .
O=S1(=O)N=C(N2CCN(Cc3ccc4c(c3)OCO4)CC2)c2ccccc21 | -13 | -1 | 3 | 8 | 6 | -25
Cc1cccc[n+]1CC(=O)/C=C1\N(C)c2ccccc2C1(C)C | -2 | -4 | 91* | 67* | 0 | -14
CC(=O)c1cccc(NC(=O)C(C)OC(=O)Cc2n[nH]c(=O)c3ccccc23)c1 (stereo unspecified) | -29 | . | . | . | -4 | -22
C=CCN1C(=O)/C(=C\C(C)=C\c2ccccc2)SC1=S | -19 | . | . | . | 2 | -37
COc1cc2c(cc1OC)-c1cc(NC3CCCCCCC3)nc(=O)n1CC2 | -22 | -5 | 3 | 9 | 0 | 70*
CCCCC(=O)Nc1cc(OCC)c(NC(=S)NC)cc1OCC | -25 | 0 | 24* | 62* | 2 | 8
CCn1c2c(c(=N)c3c1CCC3)CCCC2 | -14 | . | 30* | 50* | 0 | -7
Cc1ccc(N=C(N)N=C(N)N)c(C)c1 | -13 | . | -1 | -2 | -8 | 32
COc1ccc(NC(=O)C2C3C=CC4(O3)C2C(=O)N(CCN2CCCCC2)C4C(=O)NC2CCCC(C)C2C)cc1 (stereo unspecified) | -45 | . | . | . | 7 | -21
Cc1cc(-c2ccc(S(=O)(=O)N(C)Cc3ccccc3)cc2)on1 | -9 | . | . | . | 9 | 3
O=C(COC(=O)/C=C/c1ccc(Cl)cc1)Nc1ccc2[nH]c(=O)[nH]c2c1 | . | . | . | . | . | -12
Cn1c(O)c(N=NC(=S)Nc2ccccc2F)c2cc(S(=O)(=O)N3CCOCC3)ccc21 | -6 | 46* | 0 | 6 | -8 | 95*
O=C(O)CC1c2ccccc2CCN1S(=O)(=O)c1ccc(F)cc1 (stereo unspecified) | -16 | . | . | . | -2 | 18
Cn1c(/C=C/c2ccc([N+](=O)[O-])o2)nc2ccccc2c1=O | -21 | 37 | 87* | 67* | 6 | 98*
CCN(C(=S)NCCOC)c1cccc2ccccc12 | -15 | 1 | 32* | 27* | 2 | -32
COc1ccc(C(=O)C[n+]2ccc(-c3nnc4n3CCCCC4)cc2)cc1 | 5 | . | -2 | 0 | -3 | -17
CCC(C)(C)c1ccc(OCCCC[n+]2ccccc2)c(C(C)(C)CC)c1 | 13 | -7 | 100* | 85* | 6 | 20
Cc1cccc(NC(=O)C(C)SCc2nc3sc4c(c3c(=O)[nH]2)CCCC4)n1 (stereo unspecified) | . | . | . | . | . | -14
O=C(c1cc([N+](=O)[O-])ccc1N1CCOCC1)N1CCCCC1 | -12 | -7 | 4 | 12 | 8 | -11
O=C(Nc1cc(C(F)(F)F)ccc1-n1cncn1)c1ccc([N+](=O)[O-])o1 | . | . | . | . | . | -50
COc1ccc(-n2ncc3c(N4CCC(C)CC4)ncnc32)cc1 | -43 | . | . | . | -6 | 18
COc1ccc(C2/C(=C(/O)c3ccc(Br)cc3)C(=O)C(=O)N2C)cc1 (stereo unspecified) | -16 | . | . | . | -8 | -23
